Activity calls are given as the source filed them. Unless noted, no rule for the calls is given here.
Experiments:
[1] = compounds binding Alexa647 anti-His antibody – biochemical, small-molecule microarray, 635 nm fluorescence, artefact control for SMM control protein annotation, primary screen (AID 1128); conditions: higher = more signal;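 also: score merges feature fluorescence with signal-to-noise for each printed compound spot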
[2] = system: Human papillomavirus type 1a E7 protein (residues 1-88); assay: HPV1a E7 small-molecule binders, primary screen, biochemical, small-molecule microarray, residues 1-88, 635 nm (AID 1129); conditions: small-molecule microarray binding, fluorescence 635 nm; higher = more signal
[3] = biological target: Focal adhesion kinase 1 (Homo sapiens) (UniProt Q05397); assay: PTK2 protein binding on printed compound slides – biochemical, small-molecule microarray, 635/667 nm fluorescence, BSA, DTT, primary screen (AID 1130); conditions: 635 nm fluorescence, higher = more signal;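 also: composite of spot emission at 667 nm and signal to noise over triplicate slides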
[4] = system: Fibrinogen (Alexa647-labelled); assay: Alexa647-fibrinogen binding to printed small molecules – biochemical, small-molecule microarray, 635/667 nm fluorescence, artefact control for SMM control-protein annotation, profiling panel (AID 1131); conditions: fibrinogen-A647 binding fluorescence, higher = more signal;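 also: z-score merges 667 nm fluorescence with per-spot signal-to-noise over triplicate slides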
[5] = biological target: Follistatin (Homo sapiens) (UniProt P19883); assay: FST protein binding to printed compounds – biochemical, small-molecule microarray, 635/667 nm fluorescence, primary screen (AID 1132); conditions: 635 nm fluorescence, higher = more signal
[6] = biological target: Fibroblast growth factor 2 (Homo sapiens) (UniProt P09038); assay: basic fibroblast growth factor binding to printed compounds – biochemical, small-molecule microarray, 635/667 nm fluorescence, primary screen (AID 1133); conditions: FGF2, fluorescence 635/667, higher = more signal
[7] = JC-1 mitochondrial potential readout, lung cancer cells – cell-based, A549, JC-1 fluorescence, basal, 24 h, 100 nL, profiling panel (AID 1138); conditions: higher = more signal;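 also: A549 lung adenocarcinoma cells under basal conditions with no added stimulus; test concentration not given here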
Lefty1 = Lefty1 protein binding to printed compounds – biochemical, small-molecule microarray, 635/667 nm fluorescence, primary screen (AID 1139); conditions: fluorescence 635/667, higher = more signal
[8] = system: wheat germ agglutinin (Triticum aestivum), Alexa647-labelled; assay: Alexa647-WGA lectin binding to printed small molecules – biochemical, small-molecule microarray, 635/667 nm fluorescence, artefact control for SMM control-protein annotation, profiling panel (AID 1140); conditions: WGA-A647 binding, 635 nm fluorescence, higher = more signal;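 also: score merges 667 nm feature emission with signal to noise over triplicate slides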
[9] = biological target: Luciferin 4-monooxygenase (Photinus pyralis) (UniProt P08659); assay: inhibition of purified Photinus pyralis luciferase – biochemical, luminescence, purified enzyme, 2006 set, primary screen (AID 1141); conditions: purified firefly luciferase, SteadyGlo luminescence, 30 min; higher = more signal, called active from +8 up or from −8 down;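 also: cell-free assay with purified firefly luciferase at 100 ng per well in PBS; test concentration not given here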
[10] = system: Wnt5a (protein binding on small-molecule microarray); assay: small molecules binding Wnt5a protein – biophysical, small-molecule microarray, 635/667 nm fluorescence, primary screen (AID 1142); conditions: 635 nm fluorescence, higher = more signal;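 also: fluorescence read at 667 nm with signal to noise per printed feature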
[11] = ATP-based viability of Huh7 replicon cells – cell-based, CellTiter-Glo luminescence, basal, 48 h, cytotoxicity control for HCV replication inhibitor project, primary screen (AID 1143); conditions: higher = more signal, called active from +8 up or from −8 down;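 also: Huh7 hepatoma cells carrying a hepatitis C replication reporter with no stimulus; test concentration not given here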
[12] = Pseudomonas biofilm growth suppression – PAO1 strain, BacTiter-Glo luminescence, LB-PBS, primary screen (AID 1144); conditions: P. aeruginosa PAO1 biofilm, 12 h, higher = more signal
[13] = basal CRE-LacZ reporter activity in PC12 – cell-based, unstimulated, primary screen (AID 1145); conditions: no forskolin, luminescence, 4.5 h, higher = more signal, called active from +8 up or from −8 down
[14] = forskolin-driven CRE-LacZ activity in PC12 – cell-based, CRE-LacZ reporter, forskolin-stimulated, primary screen (AID 1146); conditions: luminescence, 4.5 h, higher = more signal, called active from +8 up or from −8 down;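 also: PC12 cells with 6xCRE LacZ reporter stimulated by forskolin 10 µM; beta-galactosidase reporter signal reflecting CREB driven transcription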
[15] = biological target: Streptavidin (Streptomyces avidinii) (UniProt P22629); assay: compounds binding control protein streptavidin – biophysical, small-molecule microarray, 635/667 nm fluorescence, artefact control for SMM compound annotation, primary screen (AID 1147); conditions: higher = more signal;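 also: signal reflects streptavidin binding to arrayed compounds as a control protein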
[16] = probe aInhba binding on compound microarray – biochemical, small-molecule microarray, 635/667 nm fluorescence, primary screen (AID 1148); conditions: higher = more signal;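 also: score merges 667nm spot fluorescence with signal-to-noise for antibody binding to printed compounds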
Torsin-1A (Homo sapiens) [17] = biological target: Torsin-1A (Homo sapiens) (UniProt O14656); assay: TOR1A wild-type binding on microarray – cell lysate, small-molecule microarray, lysate, 635/667 nm, primary screen (AID 1149); conditions: COS7 hTOR1A-WT lysate, 635 nm fluorescence, higher = more signal
Torsin-1A (Homo sapiens) [18] = biological target: Torsin-1A (Homo sapiens) (UniProt O14656); assay: torsin A mutant lysate binding on microarrays – cell lysate, small-molecule microarray, COS7 lysate, 635/667 nm fluorescence, primary screen (AID 1150); conditions: COS7 hTOR1A mutant lysate, 635 nm fluorescence, higher = more signal;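 also: score pools 667 nm emission and signal to noise measuring lysate protein binding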
[19] = system: Sonic hedgehog protein (Shh); assay: Sonic hedgehog microarray binding compounds – biochemical, small-molecule microarray, 635/667 nm fluorescence, primary screen (AID 1151); conditions: 635 nm fluorescence, higher = more signal;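 also: Shh protein binding to compounds spotted on small-molecule microarray slides; score combines spot fluorescence intensity with signal-to-noise across triplicate slides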

Sequence of Fibroblast growth factor 2 (Homo sapiens) (P09038 whole entry, looked up): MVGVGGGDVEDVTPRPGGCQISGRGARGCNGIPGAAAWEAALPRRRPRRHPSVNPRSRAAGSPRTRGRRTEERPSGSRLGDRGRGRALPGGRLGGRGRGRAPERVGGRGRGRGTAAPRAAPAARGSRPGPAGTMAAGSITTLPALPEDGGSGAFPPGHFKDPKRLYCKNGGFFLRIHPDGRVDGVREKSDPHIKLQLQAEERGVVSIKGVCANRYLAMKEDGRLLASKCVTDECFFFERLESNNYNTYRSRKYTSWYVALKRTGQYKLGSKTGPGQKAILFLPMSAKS
Sequence of Focal adhesion kinase 1 (Homo sapiens) (Q05397 whole entry, looked up): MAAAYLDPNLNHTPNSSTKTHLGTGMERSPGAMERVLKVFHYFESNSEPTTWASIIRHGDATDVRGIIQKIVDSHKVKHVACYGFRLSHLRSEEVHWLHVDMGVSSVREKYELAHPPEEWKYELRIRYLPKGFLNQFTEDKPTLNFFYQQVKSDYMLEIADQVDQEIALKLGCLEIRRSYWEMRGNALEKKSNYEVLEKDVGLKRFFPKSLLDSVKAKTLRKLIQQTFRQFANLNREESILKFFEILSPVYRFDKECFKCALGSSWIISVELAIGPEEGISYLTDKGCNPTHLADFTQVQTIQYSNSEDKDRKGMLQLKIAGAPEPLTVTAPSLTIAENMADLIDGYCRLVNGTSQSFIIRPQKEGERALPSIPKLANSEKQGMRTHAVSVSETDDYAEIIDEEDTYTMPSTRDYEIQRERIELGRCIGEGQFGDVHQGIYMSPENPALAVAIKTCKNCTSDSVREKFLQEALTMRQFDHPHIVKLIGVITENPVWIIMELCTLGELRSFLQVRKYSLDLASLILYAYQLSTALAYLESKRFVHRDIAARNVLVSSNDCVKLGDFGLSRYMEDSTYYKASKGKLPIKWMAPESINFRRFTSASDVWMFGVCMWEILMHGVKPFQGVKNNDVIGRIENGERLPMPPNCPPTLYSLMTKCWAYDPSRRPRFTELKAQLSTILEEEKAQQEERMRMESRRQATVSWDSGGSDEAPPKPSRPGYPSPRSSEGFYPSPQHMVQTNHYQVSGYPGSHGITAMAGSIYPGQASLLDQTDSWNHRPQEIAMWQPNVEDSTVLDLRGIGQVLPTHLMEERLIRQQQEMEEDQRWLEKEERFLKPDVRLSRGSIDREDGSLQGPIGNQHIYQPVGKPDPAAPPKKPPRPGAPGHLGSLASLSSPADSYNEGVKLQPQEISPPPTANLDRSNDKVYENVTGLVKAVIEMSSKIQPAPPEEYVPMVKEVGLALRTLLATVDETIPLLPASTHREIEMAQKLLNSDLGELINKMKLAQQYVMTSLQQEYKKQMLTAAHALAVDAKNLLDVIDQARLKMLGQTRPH
Sequence of Torsin-1A (Homo sapiens) (O14656 whole entry, looked up): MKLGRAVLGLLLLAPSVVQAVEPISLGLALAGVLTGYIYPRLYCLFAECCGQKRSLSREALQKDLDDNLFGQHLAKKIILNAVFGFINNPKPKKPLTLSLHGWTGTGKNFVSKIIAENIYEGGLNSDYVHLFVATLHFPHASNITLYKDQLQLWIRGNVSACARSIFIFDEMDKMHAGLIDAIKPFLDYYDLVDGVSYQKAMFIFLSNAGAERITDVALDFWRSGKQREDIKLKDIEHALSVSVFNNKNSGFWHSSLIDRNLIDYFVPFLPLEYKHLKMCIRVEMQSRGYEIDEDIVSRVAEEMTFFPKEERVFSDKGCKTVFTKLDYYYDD
Sequence of Follistatin (Homo sapiens) (P19883 whole entry, looked up): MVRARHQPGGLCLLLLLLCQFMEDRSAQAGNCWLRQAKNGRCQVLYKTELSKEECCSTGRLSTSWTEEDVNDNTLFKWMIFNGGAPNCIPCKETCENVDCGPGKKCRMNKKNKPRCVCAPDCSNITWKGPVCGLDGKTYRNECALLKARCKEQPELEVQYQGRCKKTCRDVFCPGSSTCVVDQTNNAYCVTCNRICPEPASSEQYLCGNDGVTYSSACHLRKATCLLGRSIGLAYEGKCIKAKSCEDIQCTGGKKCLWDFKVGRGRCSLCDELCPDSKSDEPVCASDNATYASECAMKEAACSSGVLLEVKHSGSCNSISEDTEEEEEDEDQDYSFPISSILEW
Sequence of Streptavidin (Streptomyces avidinii) (P22629 whole entry, looked up): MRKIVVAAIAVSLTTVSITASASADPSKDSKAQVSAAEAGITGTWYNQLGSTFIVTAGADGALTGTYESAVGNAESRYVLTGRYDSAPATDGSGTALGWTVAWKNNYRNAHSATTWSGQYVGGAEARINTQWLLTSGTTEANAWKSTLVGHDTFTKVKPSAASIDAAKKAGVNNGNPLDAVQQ
Sequence of Luciferin 4-monooxygenase (Photinus pyralis) (P08659 whole entry, looked up): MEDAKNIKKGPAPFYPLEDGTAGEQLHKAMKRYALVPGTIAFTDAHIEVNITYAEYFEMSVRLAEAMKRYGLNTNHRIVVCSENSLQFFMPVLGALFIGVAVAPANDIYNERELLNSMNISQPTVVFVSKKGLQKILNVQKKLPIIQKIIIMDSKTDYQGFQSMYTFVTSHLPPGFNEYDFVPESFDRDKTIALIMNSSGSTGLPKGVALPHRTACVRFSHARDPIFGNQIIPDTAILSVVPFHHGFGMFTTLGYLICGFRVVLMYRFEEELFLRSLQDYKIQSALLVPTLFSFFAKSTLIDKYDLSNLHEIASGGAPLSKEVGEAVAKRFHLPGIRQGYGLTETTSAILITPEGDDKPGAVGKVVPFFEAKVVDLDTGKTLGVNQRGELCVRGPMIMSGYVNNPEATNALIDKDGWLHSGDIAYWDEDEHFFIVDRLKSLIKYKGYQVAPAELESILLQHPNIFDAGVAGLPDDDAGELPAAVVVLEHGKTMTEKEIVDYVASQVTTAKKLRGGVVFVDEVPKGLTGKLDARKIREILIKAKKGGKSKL

Compound | composite z-score [1] | composite z-score [2] | composite z-score [3] | composite z-score [4] | composite z-score [5] | composite z-score [6] | z-score [7] | composite z-score (Lefty1) | composite z-score [8] | z-score [9] | composite z-score [10] | z-score [11] | z-score [12] | z-score [13] | z-score [14] | composite z-score [15] | composite z-score [16] | composite z-score (Torsin-1A (Homo sapiens) [17]) | composite z-score (Torsin-1A (Homo sapiens) [18]) | composite z-score [19]
COCCOC(=O)N1C(=O)[C@@]2(c3cc(C#CCCO)ccc31)[C@H](c1ccccc1OCCO)N1[C@H](c3ccccc3)[C@H](c3ccccc3)OC(=O)[C@H]1[C@@H]2C(=O)Nc1nc2ccccc2s1 | 2.09 | 1.2 | 0.771 | 0.733 | 1.07 | 0.957 | -2.27 | 0.932 | 1.24 | -0.499 (inactive) | 0.138 | -0.99 (inactive) | 0.564 (inactive) | -0.467 (inactive) | 0.428 (inactive) | 0.284 | 0.107 | 0.691 | 0.568 | 1.66
O=c1n(-c2ccccc2)c(=O)n2n1CC(COc1ccccc1)=C([C@H](O)CCc1ccccc1)[C@@H]2CO | 0.308 | 0.0864 | -0.18 | 0.783 | 0.415 | 1.14 | 0.77 | 0.635 | 0.576 | -1.35 (inactive) | -0.0748 | -2.16 (inactive) | -0.496 (inactive) | 1.49 (inactive) | -0.373 (inactive) | -0.275 | -0.0618 | 0.8 | -0.119 | 0.426
COCCOC(=O)N1C(=O)[C@@]2(c3cc(C#CC4=CCCCC4)ccc31)[C@H](c1ccccc1OCCO)N1[C@H](c3ccccc3)[C@H](c3ccccc3)OC(=O)[C@H]1[C@@H]2C(=O)N1CCCCCCC1 | 0.778 | 1.22 | 0.724 | 0.767 | 1.24 | 1.14 | -0.433 | 0.277 | 0.405 | -0.22 (inactive) | 0.582 | -4.01 (inactive) | 0.727 (inactive) | -0.402 (inactive) | 0.207 (inactive) | 0.342 | -0.584 | 0.931 | 0.156 | 0.755
COC(=O)[C@@]1(Cc2ccc(F)cc2)[C@H]2c3cc(C(=O)N(C)C)n(CCc4ccc(O)c(OC)c4)c3C[C@H]2CN1C(=O)c1ccccc1 | 0.339 | 0.923 | 0.0947 | 0.886 | 0.472 | 0.741 | 0.345 | -0.244 | 0.312 | 0.215 (inactive) | 2.23 | 0.462 (inactive) | -0.0301 (inactive) | 0.783 (inactive) | 0.15 (inactive) | 0.637 | 1.62 | 0.334 | 0.234 | -0.804
COC(=O)[C@@]1(Cc2ccc(F)cc2)[C@H]2c3cc(C(=O)N4CCCC4)n(CCc4ccc(O)c(O)c4)c3C[C@H]2CN1C(=O)c1ccccc1 | -0.371 | -0.253 | 0.842 | -2.54 | -0.411 | -0.751 | -0.692 | -0.49 | -0.312 | -7.51 (inactive) | 1.2 | -1.78 (inactive) | -0.809 (inactive) | 3.05 (inactive) | -0.268 (inactive) | -0.185 | 1.24 | 0.0585 | 0.0389 | -0.987
C=C(C)c1cc2c(c(CCCCCC)n1)[Si](C(C)C)(C(C)C)OC2 | 0.18 | -1.15 | -0.534 | -1.93 | -0.522 | -1.45 | -1.17 | -0.174 | -1.19 | 0.903 (inactive) | -0.712 | -0.342 (inactive) | 0.582 (inactive) | 0.367 (inactive) | 0.0246 (inactive) | -1.01 | -0.159 | -1.74 | -1.05 | -0.351
COC(=O)[C@@]1(Cc2ccc(OC)cc2)[C@H]2c3cc(C(=O)N4CCCC4)n(Cc4c(-c5ccccc5)noc4C)c3C[C@H]2CN1C(=O)c1ccccc1 | 1.45 | 1.27 | 0.372 | 0.695 | 0.699 | -0.298 | -0.608 | 0.0669 | 0.539 | 2.05 (inactive) | 1.01 | -3.29 (inactive) | -0.452 (inactive) | -0.185 (inactive) | -0.531 (inactive) | 0.945 | 0.659 | 1.27 | 0.776 | -0.314
C=CCOC(=O)[C@H]1[C@@H]2C(=O)O[C@@H](c3ccccc3)[C@@H](c3ccccc3)N2[C@@H](c2ccc(OCCOC(=O)[C@@H]3C[C@@H]4C(=O)N[C@@H](CCCCN(C)C)C(=O)N4[C@@H]3c3ccc(O)cc3)cc2)[C@]12C(=O)Nc1ccccc12 | 1.57 | 1.14 | 0.0515 | 0.503 | 1.38 | 1.48 | -1.49 | 1.54 | 0.382 | -3.27 (inactive) | 0.261 | -0.0273 (inactive) | 0.283 (inactive) | 0.411 (inactive) | 0.739 (inactive) | -0.245 | -0.0468 | 0.756 | 0.73 | 1.96
O=C1N(Cc2ccccc2)Cc2ccccc2[C@@H]2OC(c3ccc(OCCCO)cc3)=N[C@]12CCS(=O)(=O)c1ccccc1 | 0.624 | 1.19 | 0.389 | 0.768 | 0.953 | 1.4 | -0.461 | -0.0333 | 1.04 | -0.929 (inactive) | 0.534 | -2.33 (inactive) | 0.245 (inactive) | 3.78 (inactive) | -0.832 (inactive) | 0.379 | 0.0742 | 0.529 | 0.489 | 1.42
Cc1ccccc1C(O)C1C=CC2C(=O)N(C)C(=O)C2N1N(c1ccccc1)c1ccccc1 (stereo not given) | 1.13 | -0.298 | -0.128 | 0.354 | 0.799 | -0.0234 | 0.429 | -0.543 | 0.641 | -0.609 (inactive) | 0.613 | -0.0897 (inactive) | -0.588 (inactive) | -0.136 (inactive) | -0.0376 (inactive) | 0.115 | 1.15 | -0.0241 | 0.0289 | 0.188
